Data taken from the supplement of paper PMC10849652.
About 7,900 targets were measured; listed, in parts, are those with a hit and a random draw of the rest. About 0.6% of all pairs of compound and target were hits.

Tests used:
Experiment in all cases: log2 fold change, soluble protein after heating vs DMSO (PISA); higher = thermal stabilisation; K562 cells, 10 uM, 30 min; active = over 0.2 and 3.5 SD of the protein, either way, in both replicates (recomputed)
[1] = compound: C1COCCN1CCN2C3=CC=CC=C3N=C2NC(=O)C4=CC(=CC=C4)[N+](=O)[O-] [IRAK-1-4 Inhibitor I]
Outline: (§1)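 Thermal stability values are relative to control samples and come from duplicates. They are expressed as log2 fold changes. For measurement, K562 cells (2×10^6 cells/mL) received 10 μM compound for 30 min, and aliquots were heated for 3 min over 48°C-58°C, pooled, and extracted at 4°C in PBS with 0.5% NP-40. Soluble protein, the supernatant after 21,000xg for 90 min, was quantified by TMTpro 16plex LC-MS/MS with equalised channel sums.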

[2] = compound: C=CC(=O)N1CCC[C@@H](n2nc(-c3ccc(Oc4ccccc4)cc3)c3c(N)ncnc32)C1 [ibrutinib]
Outline: as §1

[3] = compound: CC(=O)c1cnc2ccc(-c3cc(Cl)c(O)c(Cl)c3)nc2c1N[C@H]1CC[C@H](CN(C)C)CC1
Outline: as §1

[4] = compound: CC(C)(C)Cn1c(N)nc2ccc(-c3[nH]c(C(C)(C)C)nc3-c3ccc(F)cc3)nc21 [ralimetinib]
Outline: as §1

[5] = compound: CC(C)(O)CC(=O)NCCn1ccc2ncnc(Nc3ccc(Oc4cccc(C(F)(F)F)c4)c(Cl)c3)c21
Outline: as §1

[6] = compound: CC(C)C1=C2N=C(C=C(N2N=C1)NCC3=CC=CC=C3)NCCCCCCN
Outline: as §1

[7] = compound: CC(C)C[C@@H](C=O)NC(=O)[C@H](CC(C)C)NC(=O)[C@H](CC(C)C)NC(=O)OCc1ccccc1
Outline: as §1

[8] = compound: CC(C)N(C[C@H]1O[C@@H](n2cnc3c(N)ncnc32)[C@H](O)[C@@H]1O)[C@H]1C[C@@H](CCc2nc3cc(C(C)(C)C)ccc3[nH]2)C1 [pinometostat]
Outline: as §1

[9] = compound: CC1=C(C(CC(=O)N1)C2=CC=C(C=C2)C(F)(F)F)C(=O)NC3=C(C=C4C(=C3)C=NN4)F
Outline: as §1

[10] = compound: CC1=C(C2=C(C=C1)C(=O)C3=CC=CC=C3N2CCCN)C
Outline: as §1

[11] = compound: CC1=C(C=C(C=C1)NC(=O)C2=CC(=CC=C2)C(C)(C)C#N)NC3=CC4=C(C=C3)N=CN(C4=O)C
Outline: as §1

[12] = compound: CC1=C(C=C(C=C1)NC(=O)C2=CC(=CC=C2)N(C)C)NC(=O)C3=CC=C(C=C3)O
Outline: as §1

[13] = compound: CC1=CC=C(C=C1)SC2=C3C=C(SC3=CN=C2)C(=O)N
Outline: as §1

[14] = compound: CC1=NC(=CC=C1)C2=C(N=C(N2)C(C)(C)C)C3=CC4=NC=CN=C4C=C3
Outline: as §1

[15] = compound: CCCCN(Cc1ccc(C(=O)NO)cc1)C(=O)Nc1ccccc1 [Nexturastat A]
Outline: as §1

[16] = compound: CCCS(=O)(=O)Nc1ccc(F)c(C(=O)c2c[nH]c3ncc(-c4ccc(Cl)cc4)cc23)c1F [vemurafenib]
Outline: as §1

[17] = compound: CCCS(=O)(=O)Nc1ccc(F)c(C(=O)c2c[nH]c3ncc(Cl)cc23)c1F
Outline: as §1

[18] = compound: CCCc1cc(C)[nH]c(=O)c1CNC(=O)c1cc(-c2ccnc(N3CCN(C)CC3)c2)cc2c1cnn2C(C)C
Outline: as §1

[19] = compound: CCN(CC)Cc1ccc2cc(COC(=O)Nc3ccc(C(=O)NO)cc3)ccc2c1 [givinostat]
Outline: as §1

[20] = compound: CCN(CCCOc1ccc2c(Nc3cc(CC(=O)Nc4cccc(F)c4)[nH]n3)ncnc2c1)CCOP(=O)(O)O [barasertib]
Outline: as §1

Measured: log2 fold change

EXOC7 (UniProt Q9UPT5)
UniProt Q9UPT5, sequence (Q9UPT5 whole entry, looked up): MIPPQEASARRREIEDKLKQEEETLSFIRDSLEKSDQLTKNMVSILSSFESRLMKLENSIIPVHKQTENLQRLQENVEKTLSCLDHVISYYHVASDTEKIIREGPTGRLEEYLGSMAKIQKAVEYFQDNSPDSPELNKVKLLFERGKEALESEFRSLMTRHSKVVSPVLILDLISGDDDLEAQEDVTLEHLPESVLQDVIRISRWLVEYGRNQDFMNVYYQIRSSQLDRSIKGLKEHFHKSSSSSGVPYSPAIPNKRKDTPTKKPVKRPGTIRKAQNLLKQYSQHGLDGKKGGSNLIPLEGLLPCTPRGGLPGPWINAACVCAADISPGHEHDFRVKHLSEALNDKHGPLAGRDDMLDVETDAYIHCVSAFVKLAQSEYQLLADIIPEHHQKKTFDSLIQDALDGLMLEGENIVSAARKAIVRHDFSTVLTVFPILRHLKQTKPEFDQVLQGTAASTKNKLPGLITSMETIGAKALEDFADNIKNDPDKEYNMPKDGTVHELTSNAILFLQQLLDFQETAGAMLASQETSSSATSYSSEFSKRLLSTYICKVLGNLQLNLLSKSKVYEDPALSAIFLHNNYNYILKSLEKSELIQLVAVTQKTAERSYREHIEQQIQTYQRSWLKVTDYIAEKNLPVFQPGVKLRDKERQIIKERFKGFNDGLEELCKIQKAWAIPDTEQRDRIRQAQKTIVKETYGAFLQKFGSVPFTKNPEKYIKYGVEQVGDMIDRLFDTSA
inactive: [1] -0.047 | [2] -0.029 | [3] 0.002 | [4] 0.049 | [5] -0.109 | [6] -0.276 | [7] 0.044 | [8] 0.043 | [9] 0.041 | [10] 0.045 | [11] -0.116 | [12] -0.057 | [13] -0.014 | [14] -0.05 | [15] 0.065 | [16] 0.032 | [17] 0.07 | [18] 0.079 | [19] 0.09 | [20] 0.036

CYFIP1 (UniProt Q7L576)
inactive: [1] -0.001 | [2] -0.019 | [3] -0.07 | [4] -0.013 | [5] -0.056 | [6] -0.042 | [7] -0.013 | [8] 0.001 | [9] 0.009 | [10] 0.026 | [11] 0.012 | [12] 0.005 | [13] 0.017 | [14] 0.035 | [15] -0.043 | [16] 0.026 | [17] 0.019 | [18] 0.006 | [19] -0.005 | [20] 0.038

DIP2A (UniProt Q14689)
inactive: [1] -0.036 | [2] 0.053 | [3] -0.06 | [4] 0.102 | [5] 0.003 | [6] -0.023 | [7] 0.118 | [8] 0.064 | [9] 0.084 | [10] 0.018 | [11] 0.032 | [12] -0.013 | [13] -0.007 | [14] 0.07 | [15] -0.119 | [16] 0.05 | [17] -0.009 | [18] 0.336 | [19] -0.05 | [20] 0.118

DNAJC7 (UniProt Q99615)
UniProt Q99615, sequence (Q99615 whole entry, looked up): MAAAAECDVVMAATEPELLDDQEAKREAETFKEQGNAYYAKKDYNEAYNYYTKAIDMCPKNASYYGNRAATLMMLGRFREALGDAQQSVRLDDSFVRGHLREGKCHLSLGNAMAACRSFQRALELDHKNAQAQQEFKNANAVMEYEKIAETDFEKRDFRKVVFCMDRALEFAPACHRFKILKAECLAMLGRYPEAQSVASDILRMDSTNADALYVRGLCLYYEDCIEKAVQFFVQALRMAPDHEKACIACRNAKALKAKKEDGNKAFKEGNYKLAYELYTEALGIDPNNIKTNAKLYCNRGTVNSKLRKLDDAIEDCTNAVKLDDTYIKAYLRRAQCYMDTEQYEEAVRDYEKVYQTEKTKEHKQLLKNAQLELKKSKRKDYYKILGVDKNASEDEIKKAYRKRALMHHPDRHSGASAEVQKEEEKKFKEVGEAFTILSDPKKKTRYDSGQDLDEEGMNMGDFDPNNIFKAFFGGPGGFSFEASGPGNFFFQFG
inactive: [1] -0.041 | [2] -0.012 | [3] -0.007 | [4] -0.014 | [5] -0.022 | [6] -0.117 | [7] 0.023 | [8] -0.034 | [9] -0.003 | [10] 0.04 | [11] -0.006 | [12] -0.037 | [13] 0.029 | [14] 0.042 | [15] -0.01 | [16] 0.029 | [17] 0.098 | [18] 0.02 | [19] 0.032 | [20] 0.064

EIF4E2 (UniProt O60573)
UniProt O60573, sequence (O60573 whole entry, looked up): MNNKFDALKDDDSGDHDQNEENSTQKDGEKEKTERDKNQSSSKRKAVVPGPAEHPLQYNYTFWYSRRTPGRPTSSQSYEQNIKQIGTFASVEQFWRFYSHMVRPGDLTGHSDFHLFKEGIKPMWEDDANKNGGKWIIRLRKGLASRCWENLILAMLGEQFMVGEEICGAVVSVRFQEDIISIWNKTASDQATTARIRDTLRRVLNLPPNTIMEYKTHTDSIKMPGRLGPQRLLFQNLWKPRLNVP
inactive: [1] 0.064 | [2] -0.007 | [3] -0.272 | [4] 0.012 | [5] -0.036 | [6] -0.109 | [7] 0.118 | [8] 0.043 | [9] 0.056 | [10] 0.116 | [11] -0.089 | [12] -0.006 | [13] 0.061 | [14] 0.089 | [15] 0.097 | [16] 0.126 | [17] 0.069 | [18] 0 | [19] 0.031 | [20] 0.083

DYRK1A isoform 2 (UniProt Q13627)
inactive: [1] -0.001 | [2] -0.009 | [4] -0.046 | [5] -0.042 | [6] -0.254 | [7] 0.064 | [8] 0.055 | [9] -0.014 | [10] 0.144 | [11] -0.025 | [12] 0.061 | [13] 0.003 | [14] -0.005 | [15] -0.032 | [16] -0.021 | [17] -0.024 | [18] -0.019 | [19] 0.038 | [20] 0.004
active: [3] -0.358

DBNL isoform 3 (UniProt Q9UJU6)
inactive: [1] -0.075 | [2] -0.122 | [3] 0.006 | [4] -0.015 | [5] -0.132 | [6] -0.136 | [7] -0.007 | [8] -0.044 | [9] -0.02 | [10] -0.066 | [11] -0.051 | [12] -0.019 | [13] 0.011 | [14] 0.113 | [15] -0.082 | [16] 0.07 | [17] 0.1 | [18] -0.006 | [19] 0.036 | [20] 0.045

EOGT (UniProt Q5NDL2)
UniProt Q5NDL2, sequence (Q5NDL2 whole entry, looked up): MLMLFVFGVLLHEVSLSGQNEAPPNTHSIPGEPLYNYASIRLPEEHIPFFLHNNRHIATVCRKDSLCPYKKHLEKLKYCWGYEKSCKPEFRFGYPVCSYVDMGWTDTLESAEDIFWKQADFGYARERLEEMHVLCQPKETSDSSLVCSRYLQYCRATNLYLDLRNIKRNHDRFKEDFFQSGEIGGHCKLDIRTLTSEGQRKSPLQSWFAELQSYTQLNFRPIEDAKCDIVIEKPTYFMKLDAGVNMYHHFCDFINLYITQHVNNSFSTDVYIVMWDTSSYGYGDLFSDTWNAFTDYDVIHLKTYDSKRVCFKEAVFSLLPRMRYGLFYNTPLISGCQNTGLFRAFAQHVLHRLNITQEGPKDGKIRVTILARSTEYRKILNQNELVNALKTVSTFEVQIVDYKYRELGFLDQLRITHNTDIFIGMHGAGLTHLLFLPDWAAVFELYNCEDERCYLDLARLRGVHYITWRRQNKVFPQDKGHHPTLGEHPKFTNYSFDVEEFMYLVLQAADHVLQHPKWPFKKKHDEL
inactive: [1] -0.002 | [2] 0.005 | [3] 0.006 | [4] -0.036 | [5] 0.016 | [6] -0.024 | [7] 0.026 | [8] 0.075 | [9] 0.002 | [10] 0.003 | [11] -0.043 | [12] -0.073 | [13] -0.088 | [14] -0.052 | [15] 0.033 | [16] -0.05 | [17] -0.098 | [18] -0.043 | [19] 0.02 | [20] -0.026

FAM50A (UniProt Q14320)
UniProt Q14320, sequence (Q14320 whole entry, looked up): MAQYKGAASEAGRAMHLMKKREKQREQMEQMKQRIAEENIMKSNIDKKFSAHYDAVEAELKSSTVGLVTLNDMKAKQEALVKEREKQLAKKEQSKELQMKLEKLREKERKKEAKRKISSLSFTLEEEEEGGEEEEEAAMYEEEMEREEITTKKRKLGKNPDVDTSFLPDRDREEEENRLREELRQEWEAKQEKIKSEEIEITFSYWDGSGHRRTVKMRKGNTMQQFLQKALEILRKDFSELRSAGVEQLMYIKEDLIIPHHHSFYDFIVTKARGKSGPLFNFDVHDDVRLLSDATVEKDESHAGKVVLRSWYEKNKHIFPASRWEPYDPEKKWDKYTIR
inactive: [1] -0.014 | [2] -0.011 | [3] -0.01 | [4] -0.029 | [5] -0.027 | [6] 0 | [7] 0.043 | [8] -0.016 | [9] -0.026 | [10] 0.053 | [11] 0.041 | [12] -0.059 | [13] 0.019 | [14] 0.057 | [15] -0.069 | [16] 0.049 | [17] 0.035 | [18] 0.014 | [19] 0.102 | [20] 0.026

ELOVL1 (UniProt Q9BW60)
UniProt Q9BW60, sequence (Q9BW60 whole entry, looked up): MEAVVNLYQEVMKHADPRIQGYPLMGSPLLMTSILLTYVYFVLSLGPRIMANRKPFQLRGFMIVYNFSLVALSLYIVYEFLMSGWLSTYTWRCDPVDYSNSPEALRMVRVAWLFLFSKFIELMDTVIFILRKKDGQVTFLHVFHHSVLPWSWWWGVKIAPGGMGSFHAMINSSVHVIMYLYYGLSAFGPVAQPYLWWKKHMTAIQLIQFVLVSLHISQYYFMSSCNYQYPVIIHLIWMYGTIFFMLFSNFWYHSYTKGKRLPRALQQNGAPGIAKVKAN
inactive: [1] 0.079 | [2] -0.006 | [3] 0.018 | [4] 0.029 | [5] -0.197 | [7] 0.036 | [8] 0.063 | [9] 0.016 | [10] 0.099 | [11] -0.035 | [12] -0.065 | [13] 0.064 | [14] 0.044 | [15] 0.03 | [16] -0.032 | [17] 0.116 | [18] -0.063 | [19] 0.067 | [20] 0.028
active: [6] -0.628

DTNBP1 (UniProt Q96EV8)
UniProt Q96EV8, sequence (Q96EV8 whole entry, looked up): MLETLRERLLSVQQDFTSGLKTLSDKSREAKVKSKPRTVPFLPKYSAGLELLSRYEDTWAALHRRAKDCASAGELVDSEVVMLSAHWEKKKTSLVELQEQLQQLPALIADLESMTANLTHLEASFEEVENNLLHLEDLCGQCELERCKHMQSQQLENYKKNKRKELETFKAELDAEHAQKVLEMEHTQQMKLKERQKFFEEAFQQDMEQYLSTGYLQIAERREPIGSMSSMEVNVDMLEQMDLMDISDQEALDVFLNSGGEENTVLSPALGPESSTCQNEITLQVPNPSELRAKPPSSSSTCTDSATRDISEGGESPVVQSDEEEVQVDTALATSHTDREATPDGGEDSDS
inactive: [1] 0.069 | [2] -0.025 | [3] 0.038 | [4] -0.136 | [5] -0.058 | [6] -0.009 | [7] -0.029 | [8] -0.044 | [9] -0.01 | [10] 0.092 | [11] -0.078 | [12] 0.006 | [13] 0.001 | [14] 0.055 | [15] -0.022 | [16] 0.021 | [17] 0.017 | [18] -0.026 | [19] -0.014 | [20] 0.01

DYNC1I2 isoform 5 (UniProt Q13409)
UniProt Q13409, sequence (Q13409 whole entry, looked up): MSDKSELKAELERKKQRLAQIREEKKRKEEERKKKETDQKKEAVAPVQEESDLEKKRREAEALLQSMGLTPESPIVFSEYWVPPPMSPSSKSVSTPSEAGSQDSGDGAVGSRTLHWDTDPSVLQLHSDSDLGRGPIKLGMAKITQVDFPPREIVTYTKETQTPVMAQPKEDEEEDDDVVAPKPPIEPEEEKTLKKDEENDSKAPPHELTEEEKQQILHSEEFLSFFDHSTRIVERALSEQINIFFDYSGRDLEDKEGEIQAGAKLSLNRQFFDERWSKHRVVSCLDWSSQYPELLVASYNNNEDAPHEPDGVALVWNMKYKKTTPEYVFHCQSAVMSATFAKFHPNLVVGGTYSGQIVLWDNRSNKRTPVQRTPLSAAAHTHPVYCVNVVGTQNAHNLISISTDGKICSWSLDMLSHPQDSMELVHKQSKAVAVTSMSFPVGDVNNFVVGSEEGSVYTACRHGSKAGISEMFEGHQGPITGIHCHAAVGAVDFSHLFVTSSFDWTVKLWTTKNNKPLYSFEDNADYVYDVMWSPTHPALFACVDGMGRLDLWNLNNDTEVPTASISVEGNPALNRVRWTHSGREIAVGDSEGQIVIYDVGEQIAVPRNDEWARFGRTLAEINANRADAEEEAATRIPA
inactive: [1] 0.022 | [2] 0.016 | [3] 0.022 | [4] 0.013 | [5] -0.003 | [6] 0.041 | [7] 0.062 | [8] -0.019 | [9] -0.015 | [10] -0.032 | [11] -0.008 | [12] -0.03 | [13] -0.006 | [14] 0.028 | [15] 0.043 | [16] -0.009 | [17] 0.005 | [18] -0.007 | [19] -0.005 | [20] -0.013

DHX16 (UniProt O60231)
UniProt O60231, sequence (O60231 whole entry, looked up): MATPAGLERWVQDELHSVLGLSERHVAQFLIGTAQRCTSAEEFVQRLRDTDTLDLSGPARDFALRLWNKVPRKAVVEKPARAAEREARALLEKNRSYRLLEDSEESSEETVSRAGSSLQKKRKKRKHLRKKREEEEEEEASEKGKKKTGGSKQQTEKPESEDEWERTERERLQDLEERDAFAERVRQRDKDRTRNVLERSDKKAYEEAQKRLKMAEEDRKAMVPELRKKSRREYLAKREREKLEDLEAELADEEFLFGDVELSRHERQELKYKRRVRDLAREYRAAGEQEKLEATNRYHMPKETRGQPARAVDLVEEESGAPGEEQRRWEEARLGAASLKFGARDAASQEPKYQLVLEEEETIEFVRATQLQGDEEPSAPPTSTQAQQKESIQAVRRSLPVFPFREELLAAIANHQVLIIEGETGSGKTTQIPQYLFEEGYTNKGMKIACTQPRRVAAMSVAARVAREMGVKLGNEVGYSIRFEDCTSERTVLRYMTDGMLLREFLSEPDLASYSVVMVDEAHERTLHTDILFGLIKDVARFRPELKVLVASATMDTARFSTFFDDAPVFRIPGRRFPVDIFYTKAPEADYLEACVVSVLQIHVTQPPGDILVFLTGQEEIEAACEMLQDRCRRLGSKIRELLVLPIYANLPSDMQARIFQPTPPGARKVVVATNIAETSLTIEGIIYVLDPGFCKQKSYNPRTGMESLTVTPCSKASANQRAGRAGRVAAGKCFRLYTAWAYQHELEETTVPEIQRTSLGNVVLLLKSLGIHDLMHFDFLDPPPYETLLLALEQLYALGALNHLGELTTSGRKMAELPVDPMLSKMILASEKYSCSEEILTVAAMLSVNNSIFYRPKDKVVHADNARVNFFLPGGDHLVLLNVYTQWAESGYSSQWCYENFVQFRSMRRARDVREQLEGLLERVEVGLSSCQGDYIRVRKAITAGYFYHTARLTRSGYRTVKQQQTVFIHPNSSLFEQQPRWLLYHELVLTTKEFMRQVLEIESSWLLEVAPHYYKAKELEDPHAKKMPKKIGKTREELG
inactive: [1] -0.006 | [2] 0 | [4] -0.001 | [5] -0.025 | [6] -0.002 | [7] 0.009 | [8] 0.004 | [9] -0.045 | [10] 0.159 | [11] -0.014 | [12] -0.018 | [13] 0.024 | [14] 0.036 | [15] -0.002 | [16] 0.017 | [17] 0.059 | [18] -0.011 | [19] 0.017 | [20] 0.032
active: [3] -0.257
